Most compounds without a hit are left out; they make up all but 1.8% or so of the library.
A-T KAP1 phos: candidate therapy for ataxia-telangiectasia; Potency, µM (highest dose often 57.5 µM), usual class: activators; AID 485349; F2112 A-T fibroblasts, KAP-1 phosphorylation AlphaLISA; neocarzinostatin DNA damage 30 min before lysis; 0.19% of 320,000 active; further: nearly all actives have a fitted effect of over 45% in size
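ATM-like activity read as KAP-1 phosphorylation via AlphaLISA donor/acceptor antibody pairs after lysis and 6 hr at 25C. Cells were ATM-null patient fibroblasts (F2112, hTERT), dosed 60 min, then exposed to the DSB inducer NCS for 30 min.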
KCNH2 3.1 block: blocks the human KCNH2 3.1 channel isoform; U2OS KCNH2 3.1, thallium flux FluxOr; stronger effect = lower value; activity change, % (tested at about 1.8 µM); 0.95% of 340,000 active; AID 720553;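 active means maximum activity change below -70%; inconclusive means maximum activity change from -70% to -50%; inactive means maximum activity change above -50%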;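 further: thallium influx rate constant from kinetic fluorescence after stimulation buffer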
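Measured as rate of thallium-driven FluxOr signal in transduced U2OS cells carrying the 3.1 channel, read kinetically for 2 min upon stimulation; values are rate constants scaled to DMSO control wells.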
12-LOX inh: blocks human arachidonate 12S-lipoxygenase | P18054 | purified 12hLO, xylenol orange hydroperoxide absorbance | Potency, µM (highest dose often 108 µM), hits mostly inhibitors | 1.1% of 580,000 active | AID 1671190
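Purified human 12hLO (150 nM final) in 25 mM Hepes, 0.01% Triton X-100, pH 7.0 was preincubated 15 min at room temperature with compound. Then 40 uM arachidonic acid was added, 30 min. Hydroperoxide was read by Fe-XO absorbance ratio 573/405 nm.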
hERG WT inh: KCNH2 (human, wildtype) channel inhibition | Q12809 | U2OS, BacMam KCNH2, thallium flux FluxOr; stronger effect = lower value | activity change, % at 1.84 µM | 0.37% of 340,000 active;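 active means maximum activity change below -70%; inconclusive means maximum activity change between -70% and -50%; inactive means maximum activity change above -50%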
Target sequence (Q12809 whole entry, looked up): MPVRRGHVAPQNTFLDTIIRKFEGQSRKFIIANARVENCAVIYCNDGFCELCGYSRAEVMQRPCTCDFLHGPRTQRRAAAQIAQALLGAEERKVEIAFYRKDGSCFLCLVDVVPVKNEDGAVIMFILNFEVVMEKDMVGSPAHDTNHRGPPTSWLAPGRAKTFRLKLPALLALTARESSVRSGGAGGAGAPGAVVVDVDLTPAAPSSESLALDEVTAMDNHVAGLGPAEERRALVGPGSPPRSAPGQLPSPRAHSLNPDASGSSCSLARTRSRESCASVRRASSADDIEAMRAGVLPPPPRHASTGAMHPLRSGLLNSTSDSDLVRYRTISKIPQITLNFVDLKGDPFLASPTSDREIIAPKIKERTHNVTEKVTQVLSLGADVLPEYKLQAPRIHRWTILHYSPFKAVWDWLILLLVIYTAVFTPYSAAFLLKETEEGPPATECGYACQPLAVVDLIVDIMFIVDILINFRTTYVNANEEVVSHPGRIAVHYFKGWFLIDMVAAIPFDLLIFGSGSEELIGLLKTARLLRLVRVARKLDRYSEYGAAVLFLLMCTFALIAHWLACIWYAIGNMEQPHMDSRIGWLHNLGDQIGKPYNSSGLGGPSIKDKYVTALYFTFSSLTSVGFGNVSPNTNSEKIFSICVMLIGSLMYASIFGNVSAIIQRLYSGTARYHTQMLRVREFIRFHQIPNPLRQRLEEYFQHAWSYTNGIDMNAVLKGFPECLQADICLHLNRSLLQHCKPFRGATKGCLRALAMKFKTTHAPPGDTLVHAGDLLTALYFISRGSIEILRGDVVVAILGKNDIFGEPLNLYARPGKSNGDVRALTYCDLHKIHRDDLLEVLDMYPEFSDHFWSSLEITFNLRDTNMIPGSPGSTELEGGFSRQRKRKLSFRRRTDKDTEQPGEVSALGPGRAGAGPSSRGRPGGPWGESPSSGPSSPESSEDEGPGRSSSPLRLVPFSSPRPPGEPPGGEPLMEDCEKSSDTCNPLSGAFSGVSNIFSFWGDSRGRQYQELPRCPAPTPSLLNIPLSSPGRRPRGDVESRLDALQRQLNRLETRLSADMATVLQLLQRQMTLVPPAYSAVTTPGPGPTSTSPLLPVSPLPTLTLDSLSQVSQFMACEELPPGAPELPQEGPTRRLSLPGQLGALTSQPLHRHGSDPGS
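U2OS cells were transduced with wild-type KCNH2 virus (2.03 x 10^8 / mL) for 4 h at room temperature, then cultured overnight at 37 C. Thallium flux was read with FluxOr dye. Rate constants were normalized to DMSO controls.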
A number is an active result; ! = a repeat was not active. Unless noted, the call rests on the fitted dose curve; in most records, active means well fitted curve in the direction sought with a large enough effect; inconclusive means small, poorly fitted or top-dose-only effect, or another doubt; inactive means no such curve, though single readings can be large; an effect the other way counts as inactive or inconclusive.

How did Cc1ccc(C(=O)NCc2nnc3cc(-c4nc(C(C)C)no4)ccn23)cc1 do in these assays?
12-LOX inh: inactive

Results for O=C(CC(=O)NCCc1ccccc1)NCCc1ccccc1 ?
A-T KAP1 phos: inactive; KCNH2 3.1 block: inactive; 12-LOX inh: inactive; hERG WT inh: inactive

Results for COc1ccc(/C=N/NC(N)=S)cc1 ?
A-T KAP1 phos: inactive; KCNH2 3.1 block: inactive; 12-LOX inh: 25µM; hERG WT inh: inactive

Results for COCCNC(=O)c1cccc(OC2CCN(Cc3ccc(OC(F)F)cc3)CC2)c1 ?
A-T KAP1 phos: inactive; KCNH2 3.1 block: -80; 12-LOX inh: inactive; hERG WT inh: inactive

Results for COc1ccc(-c2nc3cc(NC(=S)NC(=O)Cc4ccccc4)ccc3o2)cc1 ?
A-T KAP1 phos: inactive; KCNH2 3.1 block: inactive; 12-LOX inh: 28µM; hERG WT inh: inactive

What do the screens show for `CCc1noc(-c2cn(C3CCN(C(=O)c4cccc(Cl)c4)C3)nn2)n1` (centres undefined)?
12-LOX inh: inactive

What do the screens show for `CCOc1ncccc1C(=O)NCc1ccc(OC)c(OC)c1`?
A-T KAP1 phos: inactive; KCNH2 3.1 block: -102; 12-LOX inh: inactive; hERG WT inh: inactive

What do the screens show for `Nc1nc2c(s1)C(c1ccccc1Cl)CC(=O)N2` (centres undefined)?
12-LOX inh: 20µM

Results for Cc1ccc(-c2csc3nc4cc(C(=O)NC5CCC(O)CC5)ccc4c(=O)n23)cc1 (centres undefined) ?
A-T KAP1 phos: inactive; KCNH2 3.1 block: inactive; 12-LOX inh: 11µM; hERG WT inh: inactive

How did CCCC(=O)c1ccc2c(c1)OCCO2 do in these assays?
A-T KAP1 phos: inactive; KCNH2 3.1 block: inactive; 12-LOX inh: inactive; hERG WT inh: inactive

Results for CN(CC(=O)NC1CC1)C(=O)Cc1cccc(C(F)(F)F)c1 ?
12-LOX inh: inactive

How did CCOC(=O)C1=C(c2ccccc2)N=C2SCC(=O)N2C1c1cccc(OC)c1OC (centres undefined) do in these assays?
12-LOX inh: inactive

What do the screens show for `CC(C)n1nc(C(=O)NCCc2cccs2)c2ccccc2c1=O`?
12-LOX inh: inactive

Results for C[C@H](CO)N1C[C@H](C)[C@@H](CN(C)S(=O)(=O)c2ccccc2)Oc2ccc(NC(=O)Cn3cnnn3)cc2C1=O ?
A-T KAP1 phos: inactive; KCNH2 3.1 block: -92.4; 12-LOX inh: inactive; hERG WT inh: inactive

How did Cc1nn(CC(=O)NCCCN2CCN(Cc3ccccc3)CC2)c(=O)c2cc(-c3ccccc3)nn12 do in these assays?
A-T KAP1 phos: inactive; KCNH2 3.1 block: inactive; 12-LOX inh: inactive; hERG WT inh: inactive

What do the screens show for `CC[n+]1ccccc1/C=C1\Sc2ccc(C)cc2N1C`?
A-T KAP1 phos: inactive; KCNH2 3.1 block: inactive; 12-LOX inh: 39.8µM; hERG WT inh: inactive

Results for Cc1ccc(-c2csc3nc4ccc(C(=O)NCCO)cc4c(=O)n23)cc1 ?
A-T KAP1 phos: inactive; KCNH2 3.1 block: inactive; 12-LOX inh: inactive; hERG WT inh: inactive

Results for CCCCCCn1nc(C(=O)Nc2cccc(S(=O)(=O)NC(C)(C)C)c2)c2ccccc2c1=O ?
12-LOX inh: inactive

What do the screens show for `NS(=O)(=O)c1ccc(Nc2nc(-c3ccc(F)cc3)cs2)cc1`?
A-T KAP1 phos: inactive; KCNH2 3.1 block: inactive; 12-LOX inh: 39.8µM; hERG WT inh: inactive

How did CCOC(=O)/C(C#N)=C\c1cc(C)n(-c2ccccc2)c1C do in these assays?
KCNH2 3.1 block: inactive; 12-LOX inh: inactive; hERG WT inh: inactive

What do the screens show for `CCCCn1c(N)c(N(CCOC)C(=O)c2cc(-c3ccc(OC)c(OC)c3)nc3ccccc23)c(=O)[nH]c1=O`?
A-T KAP1 phos: inactive; KCNH2 3.1 block: inactive; 12-LOX inh: 15.8µM; hERG WT inh: inactive

What do the screens show for `Cc1nnc(N2C(=O)C(O)=C(C(=O)c3ccco3)C2c2ccc(C(C)(C)C)cc2)s1` (centres undefined)?
A-T KAP1 phos: inactive; KCNH2 3.1 block: inactive; 12-LOX inh: 7.9µM; hERG WT inh: inactive

Results for O=C(Cc1n[nH]c(=O)c2ccccc12)NCC1(N2CCOCC2)CCCCC1 ?
12-LOX inh: inactive

How did Cc1c(C)n(C)c2ccc(C(=O)NCCCN3CCCC3)cc12 do in these assays?
A-T KAP1 phos: inactive; KCNH2 3.1 block: -97.0; 12-LOX inh: inactive; hERG WT inh: inactive

How did COc1ccc(/C=N/NC(N)=S)cc1OC(=O)c1cccc2ccccc12 do in these assays?
A-T KAP1 phos: inactive; KCNH2 3.1 block: inactive; 12-LOX inh: 16µM; hERG WT inh: inactive

What do the screens show for `O=C(O)CC(C(=O)O)N1C(=O)/C(=C/C=C/c2ccco2)SC1=S` (centres undefined)?
A-T KAP1 phos: inactive; KCNH2 3.1 block: inactive; 12-LOX inh: inconclusive; hERG WT inh: inactive

Results for CCNc1ncc2nc(CCc3ccccc3)c(=O)n(C[C@H]3CCCO3)c2n1 ?
12-LOX inh: 7.08µM

What do the screens show for `CCOC(=O)c1c(C)n(S(=O)(=O)c2ccc(C)cc2)c2ccc(O)c(C(=O)O)c12`?
A-T KAP1 phos: inactive; KCNH2 3.1 block: inactive; 12-LOX inh: 56.2µM; hERG WT inh: inactive

What do the screens show for `S=C(NCc1ccccn1)Nc1ccc(Cl)cc1`?
A-T KAP1 phos: inactive; KCNH2 3.1 block: -196; 12-LOX inh: inconclusive; hERG WT inh: -199

Results for CC(=O)Nc1ccc(OC(C)C)cc1 ?
12-LOX inh: inactive

Results for O=C(/C=C/c1ccco1)N1CCC(Cc2ccccc2)CC1 ?
A-T KAP1 phos: inactive; KCNH2 3.1 block: inactive; 12-LOX inh: inactive; hERG WT inh: inactive

What do the screens show for `O=C(COc1ccc2ccccc2c1)Nc1cccc2ncccc12`?
12-LOX inh: inactive

How did O=C1/C(=C/c2cccc([N+](=O)[O-])c2)CCc2ccccc21 do in these assays?
A-T KAP1 phos: inactive; KCNH2 3.1 block: inactive; 12-LOX inh: inactive; hERG WT inh: inactive

How did CC(=O)c1ccc(NC(=S)NCCc2ccc(Cl)cc2)cc1 do in these assays?
12-LOX inh: 50µM

What do the screens show for `COCCNC(=O)c1cc(-c2ccc3c(c2)OCCO3)nc2ccccc12`?
12-LOX inh: inactive

How did COc1ccc(C2=NOC(Cn3c(=O)c4c(ncn4C)n(C)c3=O)C2)cc1 (centres undefined) do in these assays?
12-LOX inh: inactive

How did Cc1nnc(N2C(=O)C(O)=C(C(=O)c3ccco3)C2c2ccc(F)cc2)s1 (centres undefined) do in these assays?
A-T KAP1 phos: inactive; KCNH2 3.1 block: inactive; 12-LOX inh: inconclusive; hERG WT inh: inactive

Results for CCOC(=O)c1c(S(=O)(=O)NCC(=O)Nc2ccc(OC)cc2)c(C)n(C)c1C ?
A-T KAP1 phos: inactive; KCNH2 3.1 block: -162.2; 12-LOX inh: inactive; hERG WT inh: inactive

What do the screens show for `OC1(c2ccc(Cl)cc2)CCN(Cc2cn[nH]c2-c2ccccc2)CC1`?
A-T KAP1 phos: inactive; KCNH2 3.1 block: -87; 12-LOX inh: inactive; hERG WT inh: inconclusive

Results for COc1cc2c(c(OC)c1OC)-c1c(cc3c(c1O)OCO3)C[C@@H](C)[C@@H](C)C2 ?
A-T KAP1 phos: inactive; KCNH2 3.1 block: inactive; 12-LOX inh: inactive; hERG WT inh: inactive

What do the screens show for `COc1ccc(N2CCN(CC(O)COc3c(OC)cccc3OC)CC2)cc1` (centres undefined)?
A-T KAP1 phos: inactive; KCNH2 3.1 block: inactive; 12-LOX inh: 39.8µM!; hERG WT inh: inactive
